{
  "source": "PubChem BioAssay (NCI)",
  "note": "About 79,000 compounds went through this panel and 15% of them were active in at least one assay; those are over-represented in the sample as a whole. Unmarked numbers belong to inactive results. The source made the active and inactive calls. Rule as the data show it: active = growth inhibition above about 70%; inactive = the rest.",
  "data": [
    {"test": "NCI Yeast Anticancer Drug Screen. Data for the sgs1 mgt1 strain (AID 161);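 also: 0% = growth of cultures given vehicle only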", "conditions": "S. cerevisiae sgs1 mgt1 strain, at 50.0 µM, hits give high values", "summary_of_the_method": "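This yeast growth screen uses a strain with defined DNA-repair lesions; compound-treated growth is compared with vehicle-treated growth.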", "values": [
      {"compound": "CCC(CO)(CO)CBr", "growth inhibition": "0.6%"},
      {"compound": "O=C(O)CCNCCCCNCCC(=O)O", "growth inhibition": "-23.9%"},
      {"compound": "COc1cc(C(=O)O)cc(OC(C)=O)c1OC", "growth inhibition": "8.3%"},
      {"compound": "CC(=O)CC(C)=NCCN=C(C)CC(C)=O.[Cu]", "growth inhibition": "75.7% (active)"},
      {"compound": "COCCOCOCCCC#C[Si](C)(C)C", "growth inhibition": "13.9%"}
    ]},
    {"test": "NCI Yeast Anticancer Drug Screen. Data for the cln2 rad14 strain (AID 165);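 also: 0% = growth equal to vehicle treated cultures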", "conditions": "S. cerevisiae cln2 rad14 strain, at 50.0 µM, hits give high values", "summary_of_the_method": "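Strain: cln2 rad14 yeast, altered in cell cycle control and DNA damage repair. Read-out: growth inhibition vs vehicle.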", "units": {"growth inhibition": "%"}, "values": [
      {"compound": "COC(=O)C(CSSCC(C(=O)NC(Cc1ccccc1)C(=O)NCC(=O)OC(C)(C)C)N1C(=O)CCC1=O)NC(=O)OCc1ccccc1", "note": "(centres undefined)", "growth inhibition": -45.4},
      {"compound": "COc1cc2ccc3c[n+](C)ccc3c2cc1OC", "growth inhibition": -22.4},
      {"compound": "CCCCNc1nc(SC)nc2nc[nH]c12", "growth inhibition": -21.2},
      {"compound": "O=C1c2ccccc2-c2ccc(-n3c(=O)c4ccccc4c4ccccc4c3=O)cc21", "growth inhibition": 16.1},
      {"compound": "O=C1NC(=O)C2CCC12", "note": "(centres undefined)", "growth inhibition": -20.7},
      {"compound": "CC/C(=C/c1cccc([N+](=O)[O-])c1)C(=O)O", "growth inhibition": 6.1},
      {"compound": "Cc1c(C(=O)O)c2cc3ccccc3cc2c(=O)n1C", "growth inhibition": -40.6},
      {"compound": "N=c1oc2ccc([N+](=O)[O-])cc2cc1C(=O)NCc1ccccc1", "growth inhibition": 3.95},
      {"compound": "CNC(C#N)c1ccco1", "note": "(centres undefined)", "growth inhibition": 8.4},
      {"compound": "CCCCCCC(O)C/C=C/CCCCCC/C(C(=O)OC)=C(/O)C(=O)OCC", "note": "(centres undefined)", "growth inhibition": -27.6},
      {"compound": "Cc1noc2c1NC(=O)OCC2", "growth inhibition": -2},
      {"compound": "O=C(O)c1ccccc1C(=O)NCc1ccc(Cl)cc1Cl", "growth inhibition": -7.3},
      {"compound": "Nc1nc(Cl)cc(Nc2ccc3c(c2)CCC3)n1", "growth inhibition": 19.1},
      {"compound": "Cc1c2cnccc2c(C)c2c1c1ccccc1n2CCCCCCCl", "growth inhibition": 66}
    ]}
  ]
}
